Data: PubChem BioAssay (NCI)
Compounds without any hit were thinned out: in the full panel of roughly 83,000, 20% have a hit.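 Negative percent growth values reflect cell death: -40 means 40% of the cells present at the start died, and -100 means all died.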 Values without a mark were called inactive. Active and inactive are the calls of the source. Rule for the calls: active = growth percent below 10; inactive = the rest.

These molecules were tested on SF-268 CNS (assay: NCI-60 one-dose screen, 48 h (100 = growth as untreated, 0 = no growth, -100 = all killed)). Settings: 10 µM unless noted.

Structure (SMILES)	growth
CCCCC1CCCC12NC(=O)NC2=O (configuration not stated)	99.5%
COc1ccc2c(c1)c(-c1nn3cc(-c4cccs4)nc3s1)cn2C	80.3%
COc1ccc([C@H]2c3cc(OC)c(OC)cc3C=C(C=O)C2CO)cc1OC (some centres not stated)	60.5%
C/C(=N/NC(N)=S)c1sc(Nc2cccc(Cl)c2)nc1C	75.1%
Cc1cccc2c3c(sc12)C(c1ccc(F)cc1)C(C#N)=C(N)O3 (configuration not stated)	27.8%
COc1cc(C(=O)c2cnc(-c3cccc4[nH]ccc34)[nH]2)cc(OC)c1OC	24.5%
COc1ccc(C(=S)N2CCN(c3cccc(C)c3)CC2)cc1OC	84.7%
CCOC(=O)/C(C#N)=C\Nc1ccc2ncnc(Nc3ccc(Cl)cc3Cl)c2c1	73%
Cc1nn(-c2ccccc2)c(-n2ccnc2)c1/C=N/Nc1nc(-c2ccc(F)cc2)cs1	76.9%
Cc1cc(=O)oc2cc(OC(=O)N3CCN(C)CC3)ccc12	101%
COc1cc(/C=C/c2c(C(C)=O)c(C)nc3ccccc23)cc(OC)c1OC	49.3%
NS(=O)(=O)c1ccc(-n2nc(-c3ccc(Cl)cc3)c3ccccc3c2=O)cc1	98.1%
COc1ccc(C(=O)C[C@]2(O)C(=O)Nc3c(Cl)ccc(Cl)c32)cc1	61.9%
O=c1[nH][n+](-c2ccc(Br)cc2)no1	32.8%
COc1cc2cc(Oc3ccc(NC(=O)Nc4ccc(Cl)c(Cl)c4)cc3)c(C)nc2cc1OCCN1CCOCC1	94.3%
C#C[C@]1(O)CC[C@H]2[C@@H]3CC=C4c5sc(Nc6ccccc6)nc5CC[C@]4(C)[C@H]3CC[C@@]21C	24.3%
CCCCCCCCCCCCCCCCCCOc1ccc(CC(=O)OCC[N+](C)(C)C)cc1	104%
Cc1ccc(-c2nc3c(c(-c4ccccc4)nn3-c3ccccc3)c(-c3ccc(O)cc3)c2C#N)cc1	60.2%
CN(C)CCS(=O)(=O)Nc1cc(-c2ccc3ncc(C#N)c(Nc4ccc(F)c(Cl)c4)c3c2)cnc1Cl	-41% (active)

Structure (SMILES)	growth
O=C(Nc1ccc(I)cc1F)c1cc(I)ccc1O	13.6%
C/C=C(\C)C(=O)N[C@H]1[C@@H](OC(C)=O)C[C@]2(C)C3CC[C@@]4(C)C(CC[C@@H]4C(C)N(C)C)C3CCC2[C@H]1O (some centres not stated)	42.7%
COc1ccc2[nH]c(-c3ccccc3)c(/C=C(\C#N)S(=O)(=O)c3ccccc3)c2c1	72.2%
NCCNc1nc2ccccc2c2c(=O)c3cccc(F)c3sc12	61.6%
Nc1nc2ccccc2c2c(=O)c3cc(F)ccc3sc12	103%
O=C1CN(CCN2CC(=O)N(Cc3ccccc3)C(=O)C2)CC(=O)N1Cc1ccccc1	103%
COc1ccc(-c2[nH]c3ccc(OC)cc3c2/C=C(\C#N)S(=O)(=O)c2ccccc2)cc1	33.8%
CN1C(=O)N(C)C2Nn3c(s/c(=C\c4ccccc4)c3=O)=NC21 (configuration not stated)	93.9%
Nc1ccc(Sc2ccc([N+](=O)[O-])c3nonc23)cc1	98%
CS(=O)(=O)Nc1cc(-c2ccc3ncnc(Nc4cccc(Cl)c4F)c3c2)cnc1Cl	24.2%
CCCCNC(=O)Oc1ccc(/C(=C(\C)c2ccc(Cl)cc2)c2ccc(OCCN3CCCCC3)cc2)cc1	76.1%
CCCSc1nc2ccc(C)cc2cc1/C=[N+](\[O-])c1ccccc1	45.5%
C[C@H]1[C@H]2[C@H]3CC[C@@H]4[C@@]5(C)CC[C@H](O)C(C)(C)[C@@H]5CC[C@@]4(C)[C@]3(C)CC[C@]23CO[C@]1(C)[C@@H](C(=O)/C=C\c1cccnc1)C3	81.9%
Cc1onc2c(-c3ccccc3)n[nH]c(=O)c12	121%
COc1cc(/C=C/C(=O)/C=C/c2cc(OC)c3c(c2OC)OCO3)c(OC)c2c1OCO2	48.7%
O=C1/C(=C/c2ccccc2[N+](=O)[O-])Oc2ccc(O)c(O)c21	60.4%
CC1=C(C)C(=O)C(Nc2cccc(C(=O)OC(C)(C)C)c2)=C(Br)C1=O	93.7%
NS(=O)(=O)c1ccc(N=Nc2ccc(-c3nn4cc(-c5ccccc5)nc4s3)cc2)cc1	101%
